Results reported in PubChem BioAssay (NCI).
The panel holds about 79,000 compounds, 15% with a hit somewhere; the sample as a whole holds those more often. Active and inactive are the calls of the source. No stated cut-off is given here; in the data, active means growth inhibition above about 70%; inactive means the rest.

Legend:
[1] = NCI Yeast Anticancer Drug Screen. Data for the rad52 strain (AID 147);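 further: 0% = growth of vehicle-treated control cultures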; settings: S. cerevisiae rad52 mutant growth inhibition, stronger effect = higher value
Outline: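 Compounds are applied to a genetically defined yeast strain lacking normal DNA damage repair, and inhibition of growth is expressed relative to cultures given vehicle only.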

[2] = NCI Yeast Anticancer Drug Screen. Data for the wt1 strain (AID 149);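 further: 0% = growth of vehicle-treated wt1 cultures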; settings: S. cerevisiae wt1 strain (SPY 50644) growth inhibition, stronger effect = higher value
Outline: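 Readout: yeast growth inhibition, normalised to vehicle controls, in the wt1 strain exposed to test compounds.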

[3] = NCI Yeast Anticancer Drug Screen. Data for the rad50EPP+ strain (AID 151);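 further: 0% = growth of vehicle-treated control cultures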; settings: S. cerevisiae rad50 mutant strain, stronger effect = higher value
Outline: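 Compounds were applied to the rad50EPP+ yeast strain, which bears a defined DNA repair alteration, and growth inhibition was determined relative to vehicle-treated cultures.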

[4] = NCI Yeast Anticancer Drug Screen. Data for the rad50 strain (AID 155);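 further: 0% = growth of vehicle-only cultures of the same strain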; settings: S. cerevisiae rad50 strain growth inhibition, stronger effect = higher value
Outline: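 Compounds were tested on a yeast strain with an engineered DNA damage repair alteration; the reported value is growth inhibition normalised to vehicle treatment.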

[5] = NCI Yeast Anticancer Drug Screen. Data for the mec2-1 strain (AID 157); settings: S. cerevisiae mec2-1 strain, stronger effect = higher value
Outline: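 Strain: mec2-1 (DNA repair/cell cycle alteration). Compound exposure, then growth measured; inhibition expressed relative to vehicle.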

[6] = NCI Yeast Anticancer Drug Screen. Data for the rad14 strain (AID 159);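 further: 0% = growth of vehicle-treated control cultures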; settings: S. cerevisiae rad14 strain growth inhibition, stronger effect = higher value
Outline: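 Compound-treated yeast with a defined DNA-repair lesion; growth inhibition normalised to vehicle-treated cultures.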

[7] = NCI Yeast Anticancer Drug Screen. Data for the sgs1 mgt1 strain (AID 161);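 further: 0% = growth of cultures given vehicle only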; settings: S. cerevisiae sgs1 mgt1 strain, stronger effect = higher value
Outline: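 Read-out: growth inhibition vs vehicle controls. Cells: mutant yeast strain deficient in DNA damage repair.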

[8] = NCI Yeast Anticancer Drug Screen. Data for the CLN2oe strain (AID 163);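 further: 0% = growth of vehicle-only control cultures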; settings: S. cerevisiae CLN2oe strain, stronger effect = higher value
Outline: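 Growth of a genetically modified yeast strain is measured after compound exposure and compared with cultures given vehicle alone.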

[9] = NCI Yeast Anticancer Drug Screen. Data for the cln2 rad14 strain (AID 165);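 further: 0% = growth equal to vehicle treated cultures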; settings: S. cerevisiae cln2 rad14 strain, stronger effect = higher value
Outline: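 Compounds are applied to the cln2 rad14 yeast strain, and growth is then compared with that of vehicle-treated cultures to give inhibition.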

[10] = NCI Yeast Anticancer Drug Screen. Data for the bub3 strain (AID 167); settings: S. cerevisiae bub3 mutant strain, stronger effect = higher value
Outline: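 Growth of a checkpoint-deficient yeast mutant is measured after compound exposure. Values represent inhibition relative to vehicle.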

[11] = NCI Yeast Anticancer Drug Screen. Data for the wt2 strain (AID 169);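 further: 0% = growth of vehicle-treated yeast cultures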; settings: S. cerevisiae wt2 strain growth inhibition, stronger effect = higher value
Outline: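 This strain belongs to a panel of yeast strains with defined genetic alterations in DNA damage repair or cell cycle control. Compounds are applied, and growth inhibition is measured against vehicle-treated cultures.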

[12] = NCI Yeast Anticancer Drug Screen. Data for the mlh1 strain (AID 171);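 further: 0% = growth of vehicle-treated control cultures of the same strain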; settings: S. cerevisiae mlh1 strain growth inhibition, stronger effect = higher value
Outline: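 Growth of the mutant yeast strain after compound exposure, expressed as inhibition relative to vehicle-only controls.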

[13] = NCI Yeast Anticancer Drug Screen. Data for the sgs1 strain (AID 173);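 further: 0% = growth of vehicle-only control cultures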; settings: S. cerevisiae sgs1 mutant, stronger effect = higher value
Outline: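 Growth of a yeast strain bearing a defined genetic alteration is measured after compound treatment. Inhibition is expressed relative to vehicle-only controls.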

[14] = NCI Yeast Anticancer Drug Screen. Data for the mlh1 rad18 strain (AID 175); settings: S. cerevisiae mlh1 rad18 strain growth inhibition, stronger effect = higher value
Outline: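 Read-out is yeast growth inhibition, calculated against vehicle-only controls. The compound was applied to a strain engineered with DNA damage repair alterations.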

[15] = NCI Yeast Anticancer Drug Screen. Data for the rad18 strain (AID 177); settings: S. cerevisiae rad18 mutant growth inhibition, stronger effect = higher value
Outline: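 Growth of the mutant yeast strain after compound exposure, normalised to vehicle-only cultures.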

[16] = at 5.0 µM (retest, dose inferred, filed as 0.5)
[17] = at 50.0 µM (retest, dose inferred, filed as 5.0)

Measured: growth inhibition

CNC(=O)OCc1c2ccncc2c(C)c2c1[nH]c1ccccc12
active: [1]; at 3.7 µM 82% | [1]; at 11.0 µM 88% | [1]; at 33.0 µM 90% | [1]; at 100.0 µM 88% | [4]; at 3.7 µM 72% | [4]; at 11.0 µM 82% | [4]; at 33.0 µM 86% | [4]; [17] 75% | [4]; at 100.0 µM 82% | [5]; at 11.0 µM 84% | [5]; at 33.0 µM 90% | [5]; [17] 89% | [5]; at 50.0 µM 73.8% | [5]; at 100.0 µM 87% | [6]; at 3.7 µM 80% | [6]; at 11.0 µM 89% | [6]; at 33.0 µM 92% | [6]; at 100.0 µM 89% | [9]; [17] 84% | [9]; at 50.0 µM 83.2% | [13]; at 3.7 µM 76% | [13]; at 11.0 µM 84% | [13]; at 33.0 µM 85% | [13]; at 100.0 µM 84% | [14]; [17] 71% | [14]; at 50.0 µM 82.8% | [15]; at 1.2 µM 89% | [15]; at 3.7 µM 93% | [15]; at 11.0 µM 93% | [15]; at 33.0 µM 91% | [15]; at 100.0 µM 87%
inactive: [1]; at 1.2 µM 59% | [2]; at 1.2 µM 2% | [2]; at 3.7 µM 6% | [2]; at 11.0 µM 6% | [2]; at 33.0 µM 21% | [2]; at 100.0 µM 56% | [3]; at 1.2 µM 1% | [3]; at 3.7 µM 17% | [3]; at 11.0 µM 14% | [3]; at 33.0 µM 31% | [3]; at 100.0 µM 45% | [4]; at 1.2 µM 33% | [4]; [16] 61% | [4]; at 50.0 µM 56.4% | [5]; at 1.2 µM 13% | [5]; at 3.7 µM 60% | [5]; [16] 56% | [6]; at 1.2 µM 23% | [7]; [16] 40% | [7]; [17] 13% | [7]; at 50.0 µM 51.5% | [8]; at 1.2 µM 6% | [8]; at 3.7 µM 19% | [8]; at 11.0 µM 21% | [8]; at 33.0 µM 34% | [8]; at 100.0 µM 57% | [9]; [16] 44% | [10]; at 1.2 µM -41% | [10]; at 3.7 µM -56% | [10]; [16] -12% | [10]; at 11.0 µM -27% | [10]; at 33.0 µM 0% | [10]; [17] -48% | [10]; at 50.0 µM -12.1% | [10]; at 100.0 µM 39% | [11]; at 1.2 µM -17% | [11]; at 3.7 µM -21% | [11]; at 11.0 µM -9% | [11]; at 33.0 µM -1% | [11]; at 100.0 µM 42% | [12]; at 1.2 µM 6% | [12]; at 3.7 µM 20% | [12]; at 11.0 µM 26% | [12]; at 33.0 µM 38% | [12]; at 100.0 µM 66% | [13]; at 1.2 µM 67% | [14]; [16] 33%

O=C(c1cc(=O)c2ccc(O)cc2o1)c1ccc(Cl)cc1Cl
active: [1]; at 33.0 µM 90% | [1]; at 100.0 µM 92% | [2]; at 33.0 µM 75% | [2]; at 100.0 µM 92% | [3]; at 33.0 µM 94% | [3]; at 100.0 µM 96% | [4]; at 33.0 µM 94% | [4]; [17] 95% | [4]; at 50.0 µM 86.5% | [4]; at 100.0 µM 93% | [5]; at 33.0 µM 80% | [5]; [17] 95% | [5]; at 50.0 µM 85.2% | [5]; at 100.0 µM 93% | [6]; at 33.0 µM 76% | [6]; at 100.0 µM 91% | [7]; [17] 92% | [7]; at 50.0 µM 88% | [8]; at 33.0 µM 94% | [8]; at 100.0 µM 92% | [9]; [17] 93% | [9]; at 50.0 µM 78.2% | [10]; at 33.0 µM 95% | [10]; [17] 97% | [10]; at 50.0 µM 88.5% | [10]; at 100.0 µM 94% | [11]; at 100.0 µM 88% | [12]; at 33.0 µM 91% | [12]; at 100.0 µM 92% | [13]; at 33.0 µM 95% | [13]; at 100.0 µM 94% | [14]; [17] 96% | [14]; at 50.0 µM 85.5% | [15]; at 33.0 µM 94% | [15]; at 100.0 µM 94%
inactive: [1]; at 1.2 µM -31% | [1]; at 3.7 µM -32% | [1]; at 11.0 µM 8% | [2]; at 1.2 µM -6% | [2]; at 3.7 µM 1% | [2]; at 11.0 µM -2% | [3]; at 1.2 µM -23% | [3]; at 3.7 µM -7% | [3]; at 11.0 µM 52% | [4]; at 1.2 µM -11% | [4]; at 3.7 µM -16% | [4]; [16] 23% | [4]; at 11.0 µM 12% | [5]; at 1.2 µM -27% | [5]; at 3.7 µM -13% | [5]; [16] -30% | [5]; at 11.0 µM 5% | [6]; at 1.2 µM 2% | [6]; at 3.7 µM 4% | [6]; at 11.0 µM 19% | [7]; [16] 3% | [8]; at 1.2 µM -23% | [8]; at 3.7 µM -8% | [8]; at 11.0 µM 23% | [9]; [16] 13% | [10]; at 1.2 µM -16% | [10]; at 3.7 µM -11% | [10]; [16] 23% | [10]; at 11.0 µM 46% | [11]; at 1.2 µM -4% | [11]; at 3.7 µM -4% | [11]; at 11.0 µM 0% | [11]; at 33.0 µM 68% | [12]; at 1.2 µM -19% | [12]; at 3.7 µM -7% | [12]; at 11.0 µM 33% | [13]; at 1.2 µM -18% | [13]; at 3.7 µM -14% | [13]; at 11.0 µM 60% | [14]; [16] 37% | [15]; at 1.2 µM -6% | [15]; at 3.7 µM -19% | [15]; at 11.0 µM 19%

CNC(=S)N/N=C(/C)CCC/C(C)=N/NC(=S)NC
inactive: [1]; at 1.2 µM 28% | [1]; at 3.7 µM 54% | [1]; at 11.0 µM 64% | [1]; at 33.0 µM 64% | [1]; at 100.0 µM 68% | [2]; at 1.2 µM 1% | [2]; at 3.7 µM 35% | [2]; at 11.0 µM 48% | [2]; at 33.0 µM 45% | [2]; at 100.0 µM 44% | [3]; at 1.2 µM -9% | [3]; at 3.7 µM 17% | [3]; at 11.0 µM 37% | [3]; at 33.0 µM 59% | [3]; at 100.0 µM 43% | [4]; at 1.2 µM 36% | [4]; at 3.7 µM 67% | [4]; [16] 40% | [4]; [17] 37% | [4]; at 50.0 µM 66.8% | [5]; at 1.2 µM 27% | [5]; at 3.7 µM 42% | [5]; [16] 66% | [5]; at 11.0 µM 53% | [5]; at 33.0 µM 48% | [5]; [17] 55% | [5]; at 50.0 µM 43.4% | [5]; at 100.0 µM 35% | [7]; [16] 48% | [7]; [17] 53% | [7]; at 50.0 µM 66.5% | [9]; [16] 21% | [9]; [17] -2% | [9]; at 50.0 µM 27.2% | [10]; at 1.2 µM 43% | [10]; at 3.7 µM 62% | [10]; at 11.0 µM 65% | [10]; [17] 69% | [10]; at 50.0 µM 54.4% | [11]; at 1.2 µM 16% | [11]; at 3.7 µM 58% | [11]; at 100.0 µM 67% | [12]; at 1.2 µM -2% | [12]; at 3.7 µM 34% | [12]; at 11.0 µM 52% | [12]; at 33.0 µM 37% | [12]; at 100.0 µM 40% | [13]; at 1.2 µM 14% | [13]; at 3.7 µM 24% | [13]; at 11.0 µM 65% | [13]; at 33.0 µM 63% | [13]; at 100.0 µM 62% | [14]; [16] 55% | [14]; [17] 63% | [14]; at 50.0 µM 62.4% | [15]; at 1.2 µM 1% | [15]; at 3.7 µM 21% | [15]; at 11.0 µM 19% | [15]; at 33.0 µM 24% | [15]; at 100.0 µM 37%
active: [4]; at 11.0 µM 87% | [4]; at 33.0 µM 89% | [4]; at 100.0 µM 92% | [8]; at 1.2 µM 80% | [8]; at 3.7 µM 97% | [8]; at 11.0 µM 98% | [8]; at 33.0 µM 98% | [8]; at 100.0 µM 97% | [10]; [16] 70% | [10]; at 33.0 µM 73% | [10]; at 100.0 µM 74% | [11]; at 11.0 µM 78% | [11]; at 33.0 µM 72%
